High-throughput results: PubChem, several laboratories
dFosB activator = mouse delta FosB homodimer activation | P13346 | purified delta FosB, TAMRA-CDK5 oligo fluorescence polarization; percent of positive-control signal above neutral wells | activation, % at 25 µM | 0.99% of 340,000 active;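 active = mean activation above about 17%, with every replicate also reaching it, limit read from the data, passing the limit was not always enough; inconclusive = only one of the two conditions met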
TPT1 inh = inhibitors of Candida albicans tRNA 2'-phosphotransferase TPT1 | recombinant caTPT1, FP RNA substrate dephosphorylation | inhibition, % at 5 µM | 0.81% of 300,000 active;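 active = inhibition above the mean of all tested compounds plus 3 SD, set per screening campaign, cut at about 24% in these data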
EBNA-1 inhibitor = blocks EBNA-1 binding to DNA; EBNA-1 DNA binding, fluorescence polarization; inhibition, % at 14.8 µM; 0.34% of 300,000 active; in the data active = inhibition above about 28%
GRIN3A LBD mod = modulators (binders) of human NR3A ligand-binding domain. Tm shift relative to glycine control, % at 25 µM. NR3A LBD differential scanning fluorimetry, Tm shift; 0% = protein alone, 100% = glycine-bound protein. 2.5% of 340,000 active;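 active = melting temperature shift of at least 10% of the positive control shift, at one fixed dose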
ZTA DNA inh = ZTA (EBV) inhibition in EBNA-1 counter-screen; P03206; ZTA-DNA binding, fluorescence polarization; inhibition, % at 11 µM; 0.15% of 320,000 active; AID 2234; in the data active = inhibition above about 33%
Target sequence (P03206 whole entry, looked up): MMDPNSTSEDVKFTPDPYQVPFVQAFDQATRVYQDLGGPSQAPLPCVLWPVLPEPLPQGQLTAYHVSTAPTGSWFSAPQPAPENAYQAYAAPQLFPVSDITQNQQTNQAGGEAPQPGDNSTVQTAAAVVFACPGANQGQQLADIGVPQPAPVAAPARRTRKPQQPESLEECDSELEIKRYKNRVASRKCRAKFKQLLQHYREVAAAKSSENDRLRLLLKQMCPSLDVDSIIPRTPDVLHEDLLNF
Rpn11 block = Rpn11 (human) deubiquitinase inhibition; O00487; human 26S proteasome, Ub4-pepOG fluorescence polarization; 20S core pre-blocked with epoxomicin; inhibition, % at 20 µM; 0.59% of 360,000 active; AID 588493;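 active = inhibition at 20 µM, scaled to each plate's controls, above about 33%, limit read from the data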
Target sequence (O00487 whole entry, looked up): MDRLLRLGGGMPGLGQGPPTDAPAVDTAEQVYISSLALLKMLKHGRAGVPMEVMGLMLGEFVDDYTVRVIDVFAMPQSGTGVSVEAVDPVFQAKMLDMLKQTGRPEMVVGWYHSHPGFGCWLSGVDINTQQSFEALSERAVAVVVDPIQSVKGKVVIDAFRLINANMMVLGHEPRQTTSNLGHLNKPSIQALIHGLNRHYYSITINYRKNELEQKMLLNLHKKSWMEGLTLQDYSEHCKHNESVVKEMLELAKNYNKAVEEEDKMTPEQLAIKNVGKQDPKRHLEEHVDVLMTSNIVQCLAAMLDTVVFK
ZTA inh confirm = EBV ZTA DNA binding inhibition, confirmation | shares compounds with ZTA DNA inh | Zta-ZRE DNA binding, fluorescence polarization | inhibition, % at 11.1 µM | 30% of 320 active;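 active = mean inhibition across triplicate runs above the hit threshold derived for the original primary screen, cut at about 33% in these data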
EBNA-1 counter = counter-screen for ZTA inhibitors: EBNA-1 DNA binding inhibition. shares compounds with ZTA DNA inh. fluorescence polarization. inhibition, % at 14.8 µM. 320 tested, under 10 active. AID 2362; call rule not given here
A number is an active result; ! = not confirmed by another sample. Compounds with a hit are over-represented: about 4.5% of the library has one in this group of screens.

Nc1c(C(=O)NCc2ccc(F)cc2)c2nc3ccccc3nc2n1CCCN1CCOCC1 was read as dFosB activator inactive, TPT1 inh inactive, EBNA-1 inhibitor inactive, GRIN3A LBD mod inactive, ZTA DNA inh 66, Rpn11 block inactive, ZTA inh confirm inactive and EBNA-1 counter inactive.
Screening CCCN(CC(=O)Nc1ccccc1Br)CC(=O)Nc1ccc(F)c(F)c1F returned dFosB activator inactive, TPT1 inh inactive, EBNA-1 inhibitor inactive, GRIN3A LBD mod inactive, ZTA DNA inh inactive and Rpn11 block inactive.
Cc1cc(=O)oc(C)c1C(=O)OCC(=O)c1ccc(Cl)cc1 was read as dFosB activator inactive, TPT1 inh inactive, EBNA-1 inhibitor inactive, GRIN3A LBD mod inactive, ZTA DNA inh 35.9, Rpn11 block inactive, ZTA inh confirm inactive and EBNA-1 counter inactive.
For CC(C)(C)n1nnnc1C(c1cccc(C#N)c1)N1CCCc2ccccc21 (stereo unspecified) the results were dFosB activator inactive, TPT1 inh inactive, EBNA-1 inhibitor inactive, GRIN3A LBD mod inactive, ZTA DNA inh 44, Rpn11 block inactive, ZTA inh confirm inactive and EBNA-1 counter inactive.
`O=C(Nc1ccc2c(c1)CCCN2C(=O)c1cccs1)c1c(F)cccc1Cl` gave dFosB activator inactive, TPT1 inh inactive, EBNA-1 inhibitor inactive, GRIN3A LBD mod inactive, ZTA DNA inh 42, Rpn11 block inactive, ZTA inh confirm inactive and EBNA-1 counter inactive.
Screening O=C(N/N=C/c1cccc(OC(=O)c2ccco2)c1)c1ccc(F)cc1 returned dFosB activator inactive, TPT1 inh inactive, EBNA-1 inhibitor inactive, GRIN3A LBD mod inactive, ZTA DNA inh inactive and Rpn11 block inactive.
For O=C(c1ccc(Cl)c(S(=O)(=O)N2CCOCC2)c1)N(c1ccccn1)C1CCCCC1 the results were dFosB activator inactive, TPT1 inh inactive, EBNA-1 inhibitor inactive, GRIN3A LBD mod inactive, ZTA DNA inh inactive and Rpn11 block inactive.
`CCN(CC)S(=O)(=O)c1ccc(N/N=C/c2ccccc2OCC(=O)O)c([N+](=O)[O-])c1` gave dFosB activator inactive, TPT1 inh inactive, EBNA-1 inhibitor inactive, GRIN3A LBD mod inactive, ZTA DNA inh inactive and Rpn11 block inactive.
For O=C(COC(=O)C1=NN(c2ccccc2)C(=O)CC1)Nc1ccc([N+](=O)[O-])cc1C(F)(F)F the results were dFosB activator inactive, GRIN3A LBD mod inactive, ZTA DNA inh inactive and Rpn11 block inactive.
Screening CC1=CC(C)(C)Nc2ccccc21 returned dFosB activator inactive, TPT1 inh inactive, EBNA-1 inhibitor inactive, GRIN3A LBD mod inactive, ZTA DNA inh 39!, Rpn11 block inactive, ZTA inh confirm inactive and EBNA-1 counter inactive.
Screening COc1cc(C#Cc2c(-c3cncn3C)n(C)c3ccc(-c4ccc(OC)c(OC)c4)cc23)cc(OC)c1 returned dFosB activator inactive, GRIN3A LBD mod inactive, ZTA DNA inh 38, Rpn11 block inactive, ZTA inh confirm 36 and EBNA-1 counter inactive.
`NC(=S)n1[nH]c(-c2ccc([N+](=O)[O-])cc2)c(N=Nc2ccccc2[N+](=O)[O-])c1=O` gave dFosB activator inactive, GRIN3A LBD mod inactive and Rpn11 block inactive.
Screening Cc1cc(C(=O)O)ccc1-n1c(C)ccc1C returned TPT1 inh inactive, EBNA-1 inhibitor inactive, ZTA DNA inh 55, ZTA inh confirm 57 and EBNA-1 counter inactive.
Screening CC1(C(=O)Nc2cccc3ccccc23)CCN1C(=O)C1(c2ccccc2)CCCC1 (stereo unspecified) returned Rpn11 block inactive.
`C[C@H](NC(=O)/C=C/[C@H]1O[C@@H](n2ccc(=O)[nH]c2=O)[C@H](O)[C@@H]1O)C(=O)O` gave Rpn11 block inactive.
`COc1cc2nc(N(CCCN(C)C)C(=O)c3ccc(S(=O)(=O)N4CCc5ccccc54)cc3)sc2cc1OC` gave dFosB activator inactive, TPT1 inh inactive, EBNA-1 inhibitor inactive, GRIN3A LBD mod inactive, ZTA DNA inh 50, Rpn11 block inactive, ZTA inh confirm 56 and EBNA-1 counter inactive.
Screening Cc1cc(Br)ccc1NC(=O)CN(C)C(=O)C1CSC2(C)CCC(=O)N12 (stereo unspecified) returned dFosB activator inactive, GRIN3A LBD mod inactive, ZTA DNA inh inactive and Rpn11 block inactive.
`COc1cccc(NC(=O)CCNC(=O)c2ccccc2Cl)c1` gave dFosB activator inactive, TPT1 inh inactive, EBNA-1 inhibitor inactive, GRIN3A LBD mod inactive, ZTA DNA inh inactive and Rpn11 block inactive.
`C/C(N)=C(/C#N)C(=O)COC(=O)c1ccccc1Oc1ccccc1` gave dFosB activator inactive, TPT1 inh inactive, EBNA-1 inhibitor inactive, GRIN3A LBD mod inactive, ZTA DNA inh inactive and Rpn11 block inactive.
`O=c1c2[nH]c3ccccc3c2ncn1Cc1ccco1` gave dFosB activator inactive, TPT1 inh inactive, EBNA-1 inhibitor inactive, GRIN3A LBD mod inactive, ZTA DNA inh inactive and Rpn11 block inactive.
For Cc1cc2c(cc1C)C(c1ccccc1Br)CC(=O)N2 (stereo unspecified) the results were dFosB activator inactive, TPT1 inh inactive, EBNA-1 inhibitor inactive, GRIN3A LBD mod inactive, ZTA DNA inh 33, Rpn11 block inactive, ZTA inh confirm inactive and EBNA-1 counter inactive.
For NC(=O)c1ccc(NC(=O)CSc2nnc(-c3ccc4c(c3)OCO4)o2)cc1 the results were dFosB activator inactive, GRIN3A LBD mod inactive, ZTA DNA inh 35, Rpn11 block inactive, ZTA inh confirm inactive and EBNA-1 counter inactive.
COC(=O)c1ccc(CNC(=O)CNC(=O)c2sc3ccccc3c2Cl)cc1 was read as dFosB activator inconclusive, TPT1 inh inactive, EBNA-1 inhibitor inactive, GRIN3A LBD mod inactive, ZTA DNA inh 83, Rpn11 block inactive, ZTA inh confirm 70 and EBNA-1 counter inactive.
C/C(=N\NC(=O)c1nnn(-c2nonc2N)c1-c1ccc(Cl)c(Cl)c1)c1ccncc1 was read as dFosB activator inactive, TPT1 inh inactive, EBNA-1 inhibitor inactive, GRIN3A LBD mod inactive, ZTA DNA inh inactive and Rpn11 block inactive.
Screening COc1ccccc1C1CCN(Cc2cccc(C(=O)N3CCC(O)CC3)c2)CC1 returned dFosB activator inactive, TPT1 inh inactive, EBNA-1 inhibitor inactive, GRIN3A LBD mod inactive, ZTA DNA inh inactive and Rpn11 block inactive.
COc1ccc(NS(=O)(=O)c2ccc3c(c2)[C@H]2C=CC[C@H]2[C@@H](c2ccc(C(=O)O)cc2)N3)cc1 was read as dFosB activator inactive, TPT1 inh inactive, EBNA-1 inhibitor inactive, GRIN3A LBD mod inactive, ZTA DNA inh 35, Rpn11 block inactive, ZTA inh confirm 48 and EBNA-1 counter inactive.
